The record followed here is PubChem BioAssay.

Test [1] is described as follows: inhibitors of TNFa-induced NFkB p65 translocation, primary screen, imaging, HUVEC, MLSMR starter and 10KST1 sets (AID 438;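 active = inhibition above 20% together with a positive visual image hit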;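 note: compound added about 3h40 before a 20 min TNFalpha stimulation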;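 for inhibition: signal is the nuclear over cytoplasmic p65 intensity ratio per well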). Conditions: HUVEC TNFa-induced p65 nuclear translocation; cell count: measured here: nuclei count (cytotoxicity indicator), at 2.08 µM; inhibition: at 2 µM, stronger effect = higher value, 0% TNFa-plus-vehicle, 100% no-TNFa wells.
The nature of test [2]: inhibitors of mutant huntingtin aggregation, primary screen, imaging, exon1htt(103Q)mCFP cells, high-content imaging (AID 483;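 active = visual image review flags a hit and inhibition of aggregation exceeds 20%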;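 note: compound exposure lasted 3 days before fixation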;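 for nuclei count: percent of the per-plate median nuclei count of sample wells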). The following applies: exon1htt(103Q)mCFP cell line, aggregate imaging, at 2 µM; inhibition of aggregation: stronger effect = higher value; nuclei count: measured here: cell count, toxicity.
The nature of test [3]: inhibitors of E-selectin induction by TNFa, primary screen, imaging, HUVEC, immunofluorescence, MLSMR starter and 10KST1 sets (AID 487;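 active = visually confirmed hit in the image check and inhibition above 20%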;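 for inhibition: signal is fraction of cell area covered by stained E-selectin grains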;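 for nuclei count: 100% = median nuclei count of all wells on the same plate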). Conditions: HUVEC TNFalpha-induced E-selectin immunofluorescence imaging, at 2 µM; inhibition: stronger effect = higher value; nuclei count: measured here: cell number, toxicity.
In test [4] the target is Voltage-gated potassium channel subunit beta-2 (Rattus norvegicus) (UniProt P62483). The test can be described thus: KvBeta enzyme negative modulators, primary screen, biochemical, NADPH fluorescence (AID 622;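 active = fluorescence slope higher than the sample average by over 3 SD, cut at about -0.22 in these data, passing the limit was not always enough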;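 note: slope of raw intensity against log time taken from 70 to 1610 s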). The following applies: recombinant KvBeta, 4-cyanobenzaldehyde reduction, at 10 µM, stronger effect = higher value.
The target is the same in test [5]. The test can be described thus: KvBeta positive modulators, primary screen, biochemical, NADPH fluorescence (AID 623;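 active = NADPH fluorescence slope more negative than the mean of all samples by about 3 SD, 99.7% confidence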;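 note: fluorescence intensity change per second fitted from 20 to 320 s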). Conditions: Recombinant KvBeta, NADPH fluorescence decrease slope, 10 min; at 10 µM; stronger effect = lower value.
Test [6] has as its target Alpha-2C adrenergic receptor (Homo sapiens) (UniProt P18825). The test can be described thus: modulators of alpha2C/GIRK thallium flux, primary screen, cell-based, HEK293 alpha2C/GIRK1/2 (AID 624;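 active = fluorescence slope after compound addition differing from the mean of all screened samples at 99.7% confidence, in either direction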;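 note: slope of fluorescence ratio to pre-addition baseline per second over 15 to 24 s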). The following applies: thallium flux BTC fluorescence, at 10 µM, actives lie on both sides.
Test [7] is described as follows: inhibitors of Sendai virus-induced IRF3 signaling, primary screen, TLR/RLR signaling modifier project, cell-based, Sendai virus stimulus, luciferase, 10K MLSCN set (AID 602276).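 Note: firefly luciferase from ISG56 promoter only with Renilla not read in this screen; 0% = Sendai virus plus DMSO and 100% = medium plus DMSO without virus.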 The following applies: HEK293 RL24 IRF3 luciferase reporter, at 10 µM, stronger effect = higher value.
Test [8] in a line: inhibitors of poly I:C-induced TLR3 signaling, primary screen, cell-based, poly I:C stimulus, luciferase, 10K MLSCN set (AID 602277;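 active = inhibition of the reporter signal at or above 50%; inactive = inhibition below 50%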). Conditions: HEK293-TLR3 RL24 IRF3 luciferase reporter, at 10 µM, stronger effect = higher value. A general note: In a reporter assay the amount or activity of a reporter protein is the signal.

Active and inactive are the calls of the source.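 Rule for the calls, unless noted: active = inhibition at or above 50% at 10 µM; inactive = inhibition below 50%.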

Chain of Voltage-gated potassium channel subunit beta-2 (Rattus norvegicus) (P62483 whole entry, looked up): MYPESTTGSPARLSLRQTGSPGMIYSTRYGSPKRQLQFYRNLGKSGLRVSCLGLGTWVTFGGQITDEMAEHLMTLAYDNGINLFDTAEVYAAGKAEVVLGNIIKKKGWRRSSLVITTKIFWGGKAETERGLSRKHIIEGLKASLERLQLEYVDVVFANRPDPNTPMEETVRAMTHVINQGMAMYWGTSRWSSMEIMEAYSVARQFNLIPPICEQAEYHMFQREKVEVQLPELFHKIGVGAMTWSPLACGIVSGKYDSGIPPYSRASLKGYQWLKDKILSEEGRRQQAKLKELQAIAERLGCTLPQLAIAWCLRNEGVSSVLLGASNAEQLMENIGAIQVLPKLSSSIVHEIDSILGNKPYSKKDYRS
Chain of Alpha-2C adrenergic receptor (Homo sapiens) (P18825 whole entry, looked up): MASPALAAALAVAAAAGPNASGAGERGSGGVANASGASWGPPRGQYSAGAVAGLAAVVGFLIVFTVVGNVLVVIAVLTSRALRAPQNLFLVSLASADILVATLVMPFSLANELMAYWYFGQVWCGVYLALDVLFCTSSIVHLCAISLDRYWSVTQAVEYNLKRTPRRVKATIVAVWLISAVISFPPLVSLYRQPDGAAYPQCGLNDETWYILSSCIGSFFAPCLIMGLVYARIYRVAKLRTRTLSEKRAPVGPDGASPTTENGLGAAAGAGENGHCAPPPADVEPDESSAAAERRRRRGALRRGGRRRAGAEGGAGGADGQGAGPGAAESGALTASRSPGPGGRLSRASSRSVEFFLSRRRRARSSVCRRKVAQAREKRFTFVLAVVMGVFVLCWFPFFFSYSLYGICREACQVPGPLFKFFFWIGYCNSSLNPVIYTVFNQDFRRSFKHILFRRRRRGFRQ

Consider `COc1ccc(-n2c(COc3cccc(C)c3)nnc2SCC(=O)NCc2ccco2)cc1`, for which, in test [1], the cell count is 707. Also, the inhibition (commonly the relative decrease from the control value, in per cent) in test [1] is -6.3% (inactive); in test [3] it was -54.8% (inactive); in test [7], -3.09% (inactive); in test [8] it was 10.9% (inactive). The inhibition of aggregation in test [2] was 5.1% (inactive). Besides, the nuclei count in test [2] and in test [3] was 100% throughout. For the same compound, the fluorescence slope in test [4] was -0.596 (inactive). Further, the NADPH fluorescence slope in test [5] was -6.6e-05 (inactive). In addition, the slope in test [6] is 0.00613 (inactive).

Consider `O=C(O)CCCc1nc(-c2ccccc2)no1`, for which the cell count in test [1] amounted to 726. For the same compound, the inhibition in test [1] was -1.7% (inactive); in test [3] it was 22.1% (inactive); in test [7], 16.6% (inactive); in test [8] it was 20.7% (inactive). For the same compound, the inhibition of aggregation in test [2] was -4.5% (inactive). For the same compound, the values for the nuclei count in test [2] and in test [3] were 91.6% and 108%, respectively. Also, the fluorescence slope in test [4] is -0.447 (inactive). Further, the NADPH fluorescence slope in test [5] is 1.4e-05 (inactive). Besides, in test [6], the slope is 0.00583 (inactive).

Take `Cc1cc(C)n(CC(=O)NC2CCCCC2)n1`: the cell count in test [1] amounted to 406. For the same compound, the inhibition was -0.6% (inactive) in test [1], -225% (inactive) in test [3], 14.7% (inactive) in test [7] and 18% (inactive) in test [8]. Moreover, the inhibition of aggregation in test [2] was -4.9% (inactive). Moreover, the values for the nuclei count in test [2] and in test [3] were 105% and 114%, respectively. The fluorescence slope in test [4] is -0.468 (inactive). For the same compound, in test [5], the NADPH fluorescence slope was -1.5e-06 (inactive). For the same compound, the slope in test [6] is 0.00622 (inactive).

Turning to `CC(=O)NC1(C(F)(F)F)NC(=O)N(CC(C)C)C1=O` (stereo not drawn), the cell count in test [1] was found to be 359. Besides, the inhibition in test [1] is 4% (inactive); in test [3], -30.2% (inactive); in test [7] it was -14.7% (inactive); in test [8] it was 14% (inactive). In addition, the inhibition of aggregation in test [2] is -8.3% (inactive). The figures for the nuclei count in test [2] and in test [3] were 97.6% and 101%, respectively. In test [4], the fluorescence slope was -0.5 (inactive). Also, the NADPH fluorescence slope in test [5] was 2e-05 (inactive). The slope in test [6] is 0.00596 (inactive).

Turning to `CCn1c(SCC(=O)Nc2nc(C)cs2)nnc1-c1ccco1`, the cell count in test [1] is 339. Moreover, the inhibition is 0.4% (inactive) in test [1], -93.6% (inactive) in test [3], 8.27% (inactive) in test [7] and 23.4% (inactive) in test [8]. In addition, the inhibition of aggregation in test [2] was -8.5% (inactive). The nuclei count in test [2] and in test [3] was 114% throughout. For the same compound, the fluorescence slope in test [4] is -0.316 (inactive). Besides, the NADPH fluorescence slope in test [5] is -2.7e-05 (inactive). The slope in test [6] is 0.00755 (inactive).

For the compound `Cn1c(=O)c2c(nc(SCCCC#N)n2Cc2c(F)cccc2Cl)n(C)c1=O`, in test [1], the cell count was determined as 868. The inhibition is 0.6% (inactive) in test [1], -6.8% (inactive) in test [3], -9.31% (inactive) in test [7] and 7.45% (inactive) in test [8]. In test [2], the inhibition of aggregation is 9.8% (inactive). Besides, the nuclei count stood at 82.3% in test [2] and 108% in test [3]. In addition, in test [4], the fluorescence slope was -0.589 (inactive). Moreover, in test [5], the NADPH fluorescence slope is -6.6e-06 (inactive). Besides, the slope in test [6] was 0.00598 (inactive).

Regarding `O=C(Cc1c(F)cccc1Cl)Nc1ccncc1`, in test [1], the cell count stood at 285. For the same compound, the inhibition in test [1] is 4.3% (inactive); in test [3], -34.2% (inactive); in test [7], 12.9% (inactive); in test [8], 11.9% (inactive). In addition, the inhibition of aggregation in test [2] is 1% (inactive). Besides, the nuclei count in test [2] was 104%; in test [3], 124%. Also, the fluorescence slope in test [4] was -0.334 (inactive). For the same compound, the NADPH fluorescence slope in test [5] was 2.5e-05 (inactive). Moreover, the slope in test [6] is 0.00621 (inactive).

In the case of `CCN(CCNC(=O)C1CCN(S(=O)(=O)c2cccc3cccnc23)CC1)c1ccccc1`, in test [1], the cell count amounted to 614. Besides, the inhibition in test [1] was 5.8% (inactive); in test [3] it was 2.5% (inactive); in test [7], 11.9% (inactive); in test [8], 12.7% (inactive). Further, the inhibition of aggregation in test [2] is -11% (inactive). Moreover, the nuclei count in test [2] was determined as 112%; in test [3], 108%. The fluorescence slope in test [4] was -0.569 (inactive). Also, the NADPH fluorescence slope in test [5] is 2.5e-05 (inactive). Besides, the slope in test [6] is 0.00561 (inactive).
